From PubChem
Rows were chosen to be rich in hits. Some 3.9% of all compounds tested hit in one or more screens of this group.
GDH-TPI counter: GDH-TPI coupling enzyme inhibitors, primary screen, artefact control for M. tuberculosis FBA inhibitor project, biochemical, absorbance, full deck. 1.2% of 360,000 active. inhibition, % at 4.8 µM. GDH-TPI coupled enzyme counterscreen, NADH absorbance; in the data active = inhibition above about 30%;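 note: 0% = DMSO wells and 100% = wells lacking the enzyme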
SARS 3CLpro inh: SARS-CoV 3CLpro protease inhibitors, primary screen, biochemical, quenched FRET. inhibition, % at 6 µM. 0.14% of 290,000 active. Replicase polyprotein 1ab (Severe acute respiratory syndrome coronavirus), P0C6X7. recombinant SARS-CoV 3CLpro, quenched FRET peptide cleavage; in the data active = inhibition above about 12%
PrPC TRFRET: inhibitors of human cell surface prion protein PrPC, primary screen, cell-based, TR-FRET. TR-FRET read-out. inhibition, % at 13.8 µM. 0.43% of 370,000 active. AID 720596, 2013; in the data active = inhibition above about 24%; note: 0% = median of the test wells and 100% = reference compound wells
FBA Mtb inh: Mtb FBA enzyme inhibitors, primary screen, biochemical, fluorescence, strain H37Rv; purified M. tuberculosis FBA, fluorescence read-out; inhibition, % at 1 µM; 2.3% of 360,000 active; in the data active = inhibition above about 27%;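 note: 0% = vehicle and 100% = reference inhibitor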
Target sequence (P9WQA3 whole entry, looked up): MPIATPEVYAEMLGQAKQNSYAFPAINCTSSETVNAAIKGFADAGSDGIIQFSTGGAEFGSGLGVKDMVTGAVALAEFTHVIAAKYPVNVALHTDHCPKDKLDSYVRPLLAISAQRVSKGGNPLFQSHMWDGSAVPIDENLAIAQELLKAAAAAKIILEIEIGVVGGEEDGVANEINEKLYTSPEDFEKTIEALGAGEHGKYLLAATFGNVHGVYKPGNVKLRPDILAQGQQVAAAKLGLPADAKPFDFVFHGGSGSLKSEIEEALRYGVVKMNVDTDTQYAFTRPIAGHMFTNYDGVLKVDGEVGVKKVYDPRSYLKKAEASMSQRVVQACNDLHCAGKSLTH
BH1578 lux ind: inducers of Vibrio cholerae quorum light production without autoinducers, primary screen, BH1578 luxS cqsA deficient, single point. 0.16% of 350,000 active. V. cholerae BH1578 lux reporter, luminescence, 6 h. AID 588436, 2011. activation, % at 18.7 µM; in the data active = activation mostly above about 9.7%, no sharp cut-off
Starred values were filed as active, the others as inactive; i = inactive; · = no result given; + = active, no number.

SMILES	GDH-TPI counter	SARS 3CLpro inh	PrPC TRFRET	FBA Mtb inh	BH1578 lux ind
Cc1noc(C)c1C(=O)Nc1nnc(-c2ccccc2)s1	35*	-1	8	7	i
CCOc1ccc2nc(-c3ccccc3)nc(SCC(=O)OC)c2c1	3	7	5	-3	i
CN(C(=O)c1cnccn1)c1nnc(-c2cnccn2)s1	31*	-3	-9	-9	-3
Cc1ccc(NC(=O)Cn2c(O)c(N=NC(=O)c3ccncc3)c3ccccc32)cc1	-1	-1	·	-9	0
Cn1c(O)c(/C=N/c2ccccn2)c(=O)n(C)c1=O	33*	-5	4	1	-4
COC(=O)c1ccc(N/C=C/C(=O)c2ccc(OC)c(OC)c2)cc1	1	2	5	7	3
O=[N+]([O-])c1ccc2[nH]c(O)c(N=NC3CCS(=O)(=O)C3)c2c1 (stereo unspecified)	59*	0	-10	-3	i
O=C(N=Nc1c(O)[nH]c2ccccc12)c1cc(-c2cccs2)[nH]n1	35*	-9	-9	-2	i
Nc1nc(NCCCN2CCOCC2)nc(Nc2cccc(F)c2)c1[N+](=O)[O-]	51*	-7	-7	-3	-1
COc1ccc(NC(=O)CCCn2cnc3ccccc3c2=O)cc1	3	-5	-5	1	i
CC(C)(C)c1ccc(OC(=O)Nc2ccc(O)c(C(=O)O)c2)cc1	-2	5	0	80*	0
CC(OC(=O)c1nn(C)c(=O)c2ccccc12)C(=O)Nc1ccc(S(N)(=O)=O)cc1 (stereo unspecified)	7	·	-4	0	-1
O=C(c1cc(Cl)cc(Cl)c1)N1CCC2CC1c1cc(N3CCCCC3)ccc12 (stereo unspecified)	6	·	1	2	i
COc1ccc(-c2nnc(NC(=O)c3ccc(S(=O)(=O)N4CCCc5ccccc54)cc3)o2)cc1	37*	-3	·	-1	i
C=CCN1C(=O)C2(c3ccccc31)C1CCCC=C1C(C#N)=C(N)C2(C#N)C#N (stereo unspecified)	31*	1	0	-2	0
COc1ccc(C)cc1N1CC(C(=O)Nc2ccccc2C(=O)NC2CC2)CC1=O (stereo unspecified)	1	·	7	5	-2
NC1=NC(c2ccccc2C(F)(F)F)N(c2ccc(F)c(Cl)c2)C(N)=N1 (stereo unspecified)	10	-3	-13	0	-1
Cc1ccc(CNc2nc(N)c([N+](=O)[O-])c(NCCO)n2)cc1	52*	4	-6	-3	-1
COC(=O)c1c(NC(=O)CC2SC(N)=NC2=O)sc(C)c1C (stereo unspecified)	16	2	1	-1	-1
COC(=O)C1=CN(CC2CCCO2)C=C(C(=O)OC)C1c1ccccc1C(F)(F)F (stereo unspecified)	6	1	1	158*	0
Cc1ccc(S(=O)(=O)NC(C(=O)Oc2ccc3c(C)c(Cl)c(=O)oc3c2)c2ccccc2)cc1 (stereo unspecified)	7	1	-1	+	i
COc1ccc2[nH]c(C(=O)O)c(NS(=O)(=O)c3ccc(C)cc3C)c2c1	1	0	-8	2	-7
CC1(C)CC(N2CCN(Cc3ccccc3)CC2)=CC(=[N+]2CCCCC2)C1	64*	1	23	0	0
COc1ccc(/C=N/Nc2cc(C)nc(N3CCOCC3)n2)cc1	33*	-6	6	0	0
COC(=O)[C@]1(Cc2ccccc2)N[C@H](c2ccc(-c3cc(C(C)=O)cs3)cc2)[C@@H]2C(=O)N(C)C(=O)[C@@H]21	34*	·	-1	8	0
SMILES	GDH-TPI counter	SARS 3CLpro inh	PrPC TRFRET	FBA Mtb inh	BH1578 lux ind
COC(=O)c1cc(S(=O)(=O)N(C)C2CCCCC2)c[nH]1	3	-4	-3	1	0
COc1cc(OC)c(-c2nc3ccccc3s2)cc1OC	13	1	4	+	0
COc1ccc2c(c1)/C(=C\c1cccc(/C=C3/C(=O)Nc4ccc(OC)cc43)n1)C(=O)N2	33*	·	-5	-1	-1
Cc1cc(=O)oc2c(C)c(OC(C)C(=O)NCC(O)c3ccccc3)ccc12 (stereo unspecified)	9	-1	-4	20	-3
Cn1c2ccccc2c2ncn(Cc3ccc(F)cc3)c(=O)c21	3	-4	4	16	-1
O=C(NC(=S)Nc1ccc2c(c1)OCCO2)c1cccc2ccccc12	4	0	-6	0	0
